From PubChem BioAssay come the findings set out here.

Experiment [1] in a line: survival rescue of mitochondrial mutant cells in low glucose, primary screen, MELAS cybrids, Rieske KO mouse fibroblasts, CellTiter-Glo (AID 1508586;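 active means mean z-score across replicates of 1.96 or higher in either the MELAS or the Rieske mutant cell line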;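 further: test concentration not given here; z relative to plate mean and SD of compound and empty wells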).
Experiment [2] in a line: viability rescue of complex I mutant cybrids, primary screen, cell-based, galactose medium, ATP luminescence (AID 1645843).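 Further: positive z means more ATP and so rescue of galactose-driven cybrid death.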 The conditions noted are these: complex I mutant cybrid cells, 72 h, stronger effect = higher value.
Setting [3] is: MELAS cybrid survival, CellTiter-Glo 48 h, stronger effect = higher value.
[4] abbreviates: Rieske KO mouse fibroblast survival, CellTiter-Glo 72 h.

Structures are written as SMILES. Activity calls are given as the source filed them.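 How the source made its calls, unless noted: active means z-score of at least 1.8 in each of two replicates, scored against plate mean and spread of sample wells; inactive means the rest.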

As for `CNS(=O)(=O)c1cc(NCc2cc3ccccc3s2)cc(C(=O)Nc2ccc(OC)cc2)c1`, the values for the z-score in experiment [1] (setting [3]), in experiment [1] (setting [4]) and in experiment [2] were 0.562 (inactive), 0.602 and 2.26 (inactive), respectively.

`C[C@@H](O)[C@@H]1NC(=O)[C@@H]2C[C@H](NCc3cc4ccccc4s3)CN2C1=O`: the results for the z-score in experiment [1] (setting [3]), in experiment [1] (setting [4]) and in experiment [2] were -0.64 (inactive), -0.73 and -0.615 (inactive), respectively.

In the case of `COc1ccc(CN2C[C@H](C(=O)Nc3ccc4c(c3)CCC4)C[C@H](C(=O)N3CCCCC3)C2)cc1OC`, the z-score in experiment [1] (setting [3]) is 0.5 (inactive); in experiment [1] (setting [4]), 0.0365; in experiment [2] it was -1.66 (inactive).

`O=C1[C@@H]2C[C@@H](O)CN2C(=O)[C@H]2CN(Cc3ccc(CN4CCCCC4)s3)CCN12`: the values for the z-score in experiment [1] (setting [3]), in experiment [1] (setting [4]) and in experiment [2] were -0.179 (inactive), -0.745 and 0.32 (inactive), respectively.

Regarding `COc1ccc(CN2C[C@@H](CN3CCOCC3)C[C@@H](C(=O)NCC3CCCO3)C2)cc1OC` (stereo not given in full), the z-score was 0.0226 (inactive) in experiment [1] (setting [3]), 0.461 in experiment [1] (setting [4]) and 1.14 (inactive) in experiment [2].
